Experimental data as given in the supplement of paper PMC12297408.
Values without a mark were called inactive.

System: Plasmodium falciparum NF54/iGP1_RE9H ulg8 stage V gametocytes
Test: gametocyte viability (luciferase signal relative to DMSO control) (% of DMSO control); higher = less gametocytocidal activity, active = 50 or less
Settings: exposure time: 72 h
In short: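 Viability was calculated relative to the mean of DMSO vehicle wells on each plate. Day-12 stage V gametocytes of line NF54/iGP1_RE9Hulg8 (~2.5% gametocytemia, 3% hematocrit, 0.5% Albumax II medium) were exposed in 96-well plates to compounds at final 10 µM or 1 µM, one well each, for 72 h at 37 °C. Luminescence was then read on an IVIS Lumina II after D-luciferin addition.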

| Compound | gametocyte viability (concentration: 1 µM) | gametocyte viability (concentration: 10 µM) |
| --- | --- | --- |
| N#CC(C#N)=Cc1ccc(O)c(O)c1 | 99 | 104 |
| N#C/C(=C\c1ccc(O)c(O)c1)C(N)=S | 101 | 101 |
| N#CC(C#N)=Cc1ccc([N+](=O)[O-])c(O)c1 | 107 | 102 |
| Cc1ccccc1-n1c(Cn2ncc3c(N)ncnc32)nc2cccc(C)c2c1=O | 94.7 | 104 |
| CCN1CCN(C(=O)Cc2ccc(Nc3ncc(F)c(Nc4ccc(C(=O)Nc5ccccc5Cl)cc4)n3)cc2)CC1 [Aurora A Inhibitor I] | 110 | 82.7 |
| CC(C)(C)c1cc(C=C(C#N)C#N)cc(C(C)(C)C)c1O | 101 | 110 |
| COC[C@H]1OC(=O)c2coc3c2[C@@]1(C)C1=C(C3=O)[C@@H]2CCC(=O)[C@@]2(C)C[C@H]1OC(C)=O [Wortmannin] | 91.8 | 89.3 |
| Cn1cc(C2=C(c3cn(C4CCN(Cc5ccccn5)CC4)c4ccccc34)C(=O)NC2=O)c2ccccc21 | 100 | 109 |
| C/C(O)=C(\C#N)C(=O)Nc1cc(Br)ccc1Br | 110 | 101 |
| OC[C@H]1O[C@@H](n2cnc3cc(Cl)c(Cl)cc32)[C@H](O)[C@@H]1O [5,6-dichloro-1-β-D-ribofuranosylbenzimidazole] | 112 | 119 |
| N#CC(C#N)=Cc1cc(O)c(O)c(O)c1 | 104 | 97.9 |
| O=c1[nH]c2ccc(Cl)cc2c(N[C@@H]2CN3CCC2CC3)c1-c1nc2ccccc2[nH]1 | 112 | 120 |
| Cc1ccccc1-n1c(Cn2cnc3c(N)ncnc32)nc2cccc(C)c2c1=O | 101 | 96.9 |
| CC(=O)c1c(O)c(C)c(O)c(Cc2c(O)c3c(c(C(=O)/C=C/c4ccccc4)c2O)OC(C)(C)C=C3)c1O [Rottlerin] | 100 | 96.9 |
| CC1=C(O)C(=O)[C@@H]2O[C@@H]2C1=O [Terreic acid] | 98.4 | 64.8 |
| N#CC(C#N)=Cc1cc(O)c(O)c([N+](=O)[O-])c1 | 103 | 101 |
| CN[C@@H]1C[C@H]2O[C@@](C)([C@@H]1OC)n1c3ccccc3c3c4c(c5c6ccccc6n2c5c31)C(=O)NC4 [Staurosporine] | 110 | 27.1 (active) |
